Data from PubChem BioAssay (Tox21).
Results filed as inconclusive are left out. Active and inactive are the calls of the source. Unless noted, the call rests on the fitted dose curve; in most records, active means well fitted curve in the direction sought with a large enough effect in the repeat runs; inconclusive means weak or mixed curves; inactive means flat fitted curve, though single readings scatter.

Columns and labels:
[1] = qHTS assay to test for compound auto fluorescence at 535 nm (green) in HEK293 cells (AID 720680)
[2] = qHTS assay to test for compound auto fluorescence at 460 nm (blue) in HEK293 cell free culture (AID 720681)
In short: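 Compounds were added to cell-free DMEM with 10% FBS and fluorescence read directly. The blue channel used 405 nm excitation and 460 nm emission, with triamterene as the reference fluorophore.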

[3] = qHTS assay to test for compound auto fluorescence at 535 nm (green) in HEK293 cell free culture (AID 720682)
In short: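 Compounds were pin-transferred into cell-free DMEM with 10% FBS, and green fluorescence was read at excitation 485 nm and emission 535 nm. Intensities were expressed as fluorescein-equivalent values.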

[4] = qHTS assay to test for compound auto fluorescence at 590 nm (red) in HEK293 cell free culture (AID 720683)
In short: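 Cell-free wells of DMEM with 10% FBS received compound, and intrinsic fluorescence was read at excitation/emission 540/590 nm. Values expressed as equivalence to Rose Bengal sodium.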

[5] = qHTS assay to test for compound auto fluorescence at 590 nm (red) in HepG2 cell free culture (AID 720684)
In short: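 Rose Bengal sodium served as the reference for red signal. Test compounds were dispensed into serum-containing MEM (10% FBS) without cells, and plates were read at 540/590 nm.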

[6] = qHTS assay to test for compound auto fluorescence at 460 nm (blue) in HepG2 cell free culture (AID 720685)
In short: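 Cell-free plates of MEM plus 10% FBS received 23 nL compound or DMSO vehicle; blue-channel (405/460 nm) intensity scored against triamterene as reference fluorophore.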

[7] = qHTS assay to test for compound auto fluorescence at 535 nm (green) in HepG2 cell free culture (AID 720686)
[8] = qHTS assay to test for compound auto fluorescence at 460 nm (blue) in HepG2 cells (AID 720687)
In short: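 HepG2 cells in MEM with 10% FBS, attached overnight at 37 C, were exposed to compound or DMSO for 1 hr at 37 C, 5% CO2. Blue fluorescence was read at 405/460 nm, with triamterene as reference fluorophore.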

[9] = target: Glucocorticoid receptor (Homo sapiens) (UniProt P04150); assay: qHTS assay to identify small molecule agonists of the glucocorticoid receptor (GR) signaling pathway (AID 720691; active means well fitted activation curve with a large enough effect in the signal ratio in the repeat runs, not every such curve was filed as active; the % refers to the signal ratio; further: potency means the concentration at half of the fitted maximal effect)
Glucocorticoid receptor (Homo sapiens), sequence (P04150 whole entry, looked up): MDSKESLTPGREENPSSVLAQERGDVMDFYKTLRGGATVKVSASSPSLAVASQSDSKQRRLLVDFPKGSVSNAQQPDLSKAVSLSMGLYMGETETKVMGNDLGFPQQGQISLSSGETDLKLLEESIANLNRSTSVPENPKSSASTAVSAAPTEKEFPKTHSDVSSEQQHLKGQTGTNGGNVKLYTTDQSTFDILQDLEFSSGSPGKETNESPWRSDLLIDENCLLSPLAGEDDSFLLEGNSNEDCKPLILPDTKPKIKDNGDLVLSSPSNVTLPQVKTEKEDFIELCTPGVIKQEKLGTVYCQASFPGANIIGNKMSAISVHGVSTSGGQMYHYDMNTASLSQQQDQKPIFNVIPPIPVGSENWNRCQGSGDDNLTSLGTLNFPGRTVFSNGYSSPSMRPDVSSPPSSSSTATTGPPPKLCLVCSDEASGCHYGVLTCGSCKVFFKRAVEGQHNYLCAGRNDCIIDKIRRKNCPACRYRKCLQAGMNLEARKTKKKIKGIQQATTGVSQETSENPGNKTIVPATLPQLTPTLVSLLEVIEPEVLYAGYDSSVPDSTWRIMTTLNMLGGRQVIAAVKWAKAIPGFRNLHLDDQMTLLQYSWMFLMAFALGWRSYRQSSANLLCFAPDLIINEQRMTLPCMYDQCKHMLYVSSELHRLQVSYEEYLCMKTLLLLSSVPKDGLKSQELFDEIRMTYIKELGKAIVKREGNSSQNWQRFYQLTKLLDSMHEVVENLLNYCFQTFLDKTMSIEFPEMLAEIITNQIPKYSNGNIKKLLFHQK
In short: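 Cells: GR-bla HeLa, endogenous GR with stably integrated GRE-beta-lactamase reporter. Treatment 18 h, 37 C, compounds delivered in DMSO. Detection via LiveBLAzer B/G FRET substrate, 2 h RT, fluorescence intensity.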

[10] = target: Glucocorticoid receptor (Homo sapiens) (UniProt P04150); assay: qHTS assay to identify small molecule antagonists of the glucocorticoid receptor (GR) signaling pathway (AID 720692; active means well fitted inhibition curve with a large enough effect in the signal ratio in the repeat runs, not every such curve was filed as active; the % refers to the signal ratio)
In short: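 Quantitative HTS in antagonist format: HeLa cells expressing endogenous GR and a stably integrated GRE-bla reporter, stimulated with 5 nM dexamethasone (final) alongside test compounds for 18 h.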

Measured: Potency

CCCCCCCCCOC(=O)c1ccccc1C(=O)OCCCCCCCCC
inactive: [1] | [2] | [3] | [4] | [5] | [6] | [7] | [8] | [9]

O=C(Cn1ccnc1[N+](=O)[O-])NCc1ccccc1
inactive: [1] | [2] | [3] | [4] | [5] | [6] | [7] | [8] | [9] | [10]

Cc1ccnc(N)c1
inactive: [1] | [2] | [3] | [4] | [5] | [6] | [7] | [8] | [9] | [10]

CC(=O)Nc1ccc(OC(=O)c2ccccc2OC(C)=O)cc1
inactive: [1] | [2] | [3] | [4] | [5] | [6] | [7] | [8] | [9]

O=C1CCCCO1
inactive: [1] | [2] | [3] | [4] | [5] | [6] | [7] | [8] | [9] | [10]

Cc1ccc2c(c1)C(=O)c1ccccc1C2=O
inactive: [1] | [2] | [3] | [4] | [5] | [6] | [7] | [8] | [9]

CO/N=C(/C(=O)N[C@@H]1C(=O)N2C(C(=O)[O-])=C(C[n+]3ccn4ncccc43)CS[C@H]12)c1nsc(N)n1
inactive: [1] | [2] | [3] | [4] | [5] | [6] | [7] | [8] | [9] | [10]

OCC(O)CN1CCN(c2ccccc2)CC1 (stereo not given)
inactive: [1] | [2] | [3] | [4] | [5] | [6] | [7] | [8] | [9] | [10]

c1ccc(B(c2ccccc2)c2ccccc2)cc1
inactive: [1] | [2] | [3] | [4] | [5] | [6] | [7] | [8] | [9]

c1ccc(-c2nn[nH]n2)cc1
inactive: [1] | [2] | [3] | [4] | [5] | [6] | [7] | [8] | [9]

CCOC(CN1CCN(CC(C)C(=O)c2ccccc2)CC1)c1ccccc1 (stereo not given)
inactive: [1] | [2] | [3] | [4] | [5] | [6] | [7] | [8] | [9]

OCC1(CO)COCOC1
inactive: [1] | [2] | [3] | [4] | [5] | [6] | [7] | [8] | [9]

CC(CO)(CO)CO
inactive: [1] | [2] | [3] | [4] | [5] | [6] | [7] | [8] | [9] | [10]

CC1(C)O[C@H]2CC(=O)OC[C@]23[C@H]2CC[C@@]4(C)[C@H](c5ccoc5)OC(=O)[C@H]5O[C@]54[C@]2(C)C(=O)C[C@@H]13
inactive: [1] | [2] | [3] | [4] | [5] | [6] | [7] | [8]
active: [9] 8.49 µM

CCCCC1CCC(O)CC1 (stereo not given)
inactive: [1] | [2] | [3] | [4] | [5] | [6] | [7] | [8] | [9]

O=C(Cl)c1ccccc1[N+](=O)[O-]
inactive: [1] | [2] | [3] | [4] | [5] | [6] | [7] | [8] | [9]

CC(C)=CCC[C@@](C)(O)[C@H]1CC=C(C)CC1
inactive: [1] | [2] | [3] | [4] | [5] | [6] | [7] | [8] | [9] | [10]

CC(=O)OC1CCCCC1C(C)(C)C (stereo not given)
inactive: [1] | [2] | [3] | [4] | [5] | [6] | [7] | [8] | [9]

CCNC(=O)NCc1cccc(Cl)c1
inactive: [1] | [2] | [3] | [4] | [5] | [6] | [7] | [8]

C=CCSSCCC
inactive: [1] | [2] | [3] | [4] | [5] | [6] | [7] | [8] | [9] | [10]

CN(C)CCOC(=O)C(c1ccccc1)C1(O)CCCC1 (stereo not given)
inactive: [1] | [2] | [3] | [4] | [5] | [6] | [7] | [8] | [9] | [10]

CC(C)OC(=O)CCC(=O)OC(C)C
inactive: [1] | [2] | [3] | [4] | [5] | [6] | [7] | [8] | [9] | [10]

C/C=C(\C)C(=O)OCCc1ccccc1
inactive: [1] | [2] | [3] | [4] | [5] | [6] | [7] | [8] | [9] | [10]

CC(=O)c1cc(C)oc1C
inactive: [1] | [2] | [3] | [4] | [5] | [6] | [7] | [8] | [9]

CCC(C)C(C)=O (stereo not given)
inactive: [1] | [2] | [3] | [4] | [5] | [6] | [7] | [8] | [9] | [10]

Cc1c(C(=O)c2c[nH]n(C)c2=O)ccc(S(C)(=O)=O)c1C1=NOCC1
inactive: [1] | [2] | [3] | [4] | [5] | [6] | [7] | [8] | [9]
